Test results from PubChem BioAssay AID1259418 (Broad Institute, 2018).
The whole screen tested about 3,400 compounds, of which about 840 (25%) were called active. About 11% were inconclusive and are not listed.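 How the source made its calls: active means fitted half-maximal concentration of signal decrease at or below twice the sample's top tested concentration; inconclusive means flat curve between -70 and -30 percent, or poor fit; inactive means flat within 30 percent, signal rise, or potency above limit.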 The list is a sample of the results. Entries with a potency or affinity are not part of this list.

Assay: T. gondii growth inhibition with IFN-gamma, dose response, cell-based, ME49Luc, HeLa, luciferase, 72 h (AID 1259418)
Settings: T. gondii ME49Luc in IFN-y HeLa, stronger effect = lower value, -100% = high-dose IFN-γ control wells; at 19.5 µM unless noted

SMILES	max activity
CC(C)CC(=O)N1CCC(C(=O)NCCc2csc(-c3cccs3)n2)CC1	7.82% (inactive)
Cc1ccc(C)c(-c2coc(-c3ccc(NC(=O)Nc4ccc5c(c4)OCO5)cc3)n2)c1	81.1% (inactive)
CCc1nc(OCC(=O)Nc2cccc(C)c2)c2ccccc2n1	-9.62% [at 1.35 µM] (inactive)
Cc1cccc(OCC(=O)N2CSC[C@@H]2C(=O)NCCc2csc(-c3ccccc3)n2)c1	-20.7% [at 0.68 µM] (inactive)
Cc1ccc2c(c1C)-n1cccc1C1(CCN(C(=O)c3c(F)cccc3F)CC1)N2	-8.13% [at 0.16 µM] (inactive)
NC(=O)C1(N2CCCCC2)CCN(c2ncc(NC(=O)c3cccs3)cc2C(=O)O)CC1	8.78% [at 0.16 µM] (inactive)
CSc1cccc(NC(=O)Nc2ccc(-c3nc(-c4ccc(C)cc4)co3)cc2)c1	26.9% (inactive)
O=C(Cn1c(=O)c(S(=O)(=O)c2ccccc2)cc2ccccc21)NC1CCCCC1	2.73% (inactive)
Fc1ccc(CSc2nc(NCc3ccco3)c3ccccc3n2)cc1	-10.7% [at 2.6 µM] (inactive)
Cc1nc(-c2cc(S(=O)(=O)N3CCC(Cc4ccccc4)CC3)c(C)s2)sc1C	9.1% [at 0.16 µM] (inactive)
CCOc1ccccc1-c1nc(CSc2nc3c(c(=O)[nH]2)CN(CCOC)CC3)c(C)o1	20.2% [at 10 µM] (inactive)
CCc1nc(OCC(=O)Nc2ccccc2F)c2ccccc2n1	12.8% [at 10 µM] (inactive)
COc1ccc(NC(=O)CN2CCC3(CC2)N=C(c2cccc(F)c2)C(=O)N3)cc1Cl	18.3% [at 5 µM] (inactive)
Cc1ccc(CSC2=Nc3ccccc3C3=NC(CC(=O)NC4CCCCC4)C(=O)N23)c(C)c1 (stereo unspecified)	15.1% [at 5 µM] (inactive)
O=C(CN1CCC2(CC1)N=C(c1ccc(F)cc1)C(=O)N2)Nc1ccccc1C(F)(F)F	7.82% [at 10 µM] (inactive)
O=C(COc1ccccc1Cl)Nc1cncc(-c2nc3ccccc3o2)c1	-6.28% [at 2.6 µM] (inactive)
COc1cccc(N(Cc2nc(-c3cccc(Cl)c3)oc2C)S(=O)(=O)c2ccccc2)c1	9.67% [at 0.68 µM] (inactive)
COc1ccc(N(Cc2nc(-c3cccc(C)c3)oc2C)S(=O)(=O)c2ccc(OC)cc2)cc1	-8.14% [at 0.35 µM] (inactive)
COc1cccc(N(Cc2nc(-c3ccccc3)oc2C)S(=O)(=O)c2ccccc2)c1	-4.33% (inactive)
COc1ccc(N(Cc2nc(-c3cccc(Cl)c3)oc2C)S(=O)(=O)c2ccc(OC)cc2)cc1	-8.48% [at 2.6 µM] (inactive)
COc1ccc(N(Cc2nc(-c3cccc(C)c3)oc2C)S(=O)(=O)c2ccc(C)cc2)cc1	-7.34% [at 1.35 µM] (inactive)
